About 83,000 compounds went through this panel and 20% of them were active in at least one assay; those are over-represented in the sample as a whole.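 Single-concentration screen, 48 h exposure, 96-well plates. Endpoint: percent growth. Below 10 = active.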 Unmarked numbers belong to inactive results. Activity calls are given as the source filed them.
System: EKVX NSCLC
Assay: NCI-60 one-dose screen, 48 h (100 = growth as untreated, 0 = no growth, -100 = all killed)
Details: 10 µM unless noted
Description: Growth inhibition of the EKVX human Non-Small Cell Lung tumor cell line is measured as a screen for anti-cancer activity. Cells are grown in 96 well plates and exposed to the test compound for 48 hours. Compounds are tested at a single concentration, which is 10^-5 M for most compounds. The reported endpoint is percent growth (GI% or GIPRCNT), where numbers from 0 - 100% represent growth inhibition, and numbers from -100% - 0 represent cell death. For example, a value of 40 represents 60% growth inhibition. A value of 0 means no net growth occurred over the course of the experiment. A value of -40 indicates 40% of cells at the beginning of the experiment died by the end of the experiment. A value of -100 means all cells are dead at the end of the experiment.
NCI-60 Human Tumor Cell Lines Screen was performed using the standard one-dose NCI protocol, which is described in more detail at https://dtp.cancer.gov/discovery_development/nci-60/default.htm.
Compounds with GIPRCNT values below 10 were considered active. Activity score was based on GIPRCNT using the following formula: […]
Score is 0 for GIPRCNT values of 100 or above, 50 for GIPRCNT values of 0, and 100 for GIPRCNT values of -100.

SMILES	growth
Cc1c(-c2noc(-c3ccc([N+](=O)[O-])cc3)n2)no[n+]1[O-]	65.2%
Cn1c(/C=C(\C#N)c2cccc(C(F)(F)F)c2)nc2c(N3CCOCC3)nc(Cl)nc21	-76.2% (active)
O=c1oc2ccc(-c3ccc(F)cc3F)cc2c(=O)n1-c1cccc(C(F)(F)F)c1	13.5%
CCCCN1CCN(c2ccc3nc(-c4ccc5nc(-c6ccc(OC)c(OC)c6)[nH]c5c4)[nH]c3c2)CC1	38.8%
O=c1oc2ccc(Cl)cc2c(=O)n1-c1cc(C(F)(F)F)cc(C(F)(F)F)c1	5.27% (active)
Cc1ccccc1CNC(=O)C1CN(c2ccc(Cl)cc2)N(c2ccc(Cl)cc2)C1=O (stereo not given)	91.8%
Cc1cccc2c(=O)c3c(sc12)c(NCCCNCCO)nc1ccccc13	53.5%
NCCOc1ccccc1/C=C1\c2ccccc2-c2ccc([N+](=O)[O-])cc21	54.9%
COc1cc(/C=C2\CCC/C(=C\c3cc(CN4CCOCC4)c(O)c(OC)c3)C2=O)cc(CN2CCOCC2)c1O	54.3%
O=C(Nc1ccc(F)cc1F)c1cc(Br)ccc1O	8.29% (active)
O=C(Nc1ccc(Br)cc1F)c1cc(I)ccc1O	43.8%
O=C1c2cc(Cl)ccc2Oc2cc([N+](=O)[O-])ccc2N1c1ccc(F)cc1F	108%
CC(C)[C@H](NC(=O)Cn1cc(C(=O)O)nn1)C(=O)O	93.8%
Cc1nn(-c2nc3ccccc3[nH]2)c2c1C(c1ccc(OCC(N)=O)cc1)CC(=O)N2 (stereo not given)	96.9%
O=c1oc2ccc(Br)cc2c(=O)n1-c1ccc(Br)cc1F	3.25% (active)
COc1ccc(/C=C/C(=O)c2ccc(Nc3nc(NCCO)nc(Nc4ccc(Cl)cc4)n3)cc2)cc1	66.6%
O=C(Nc1ccc(F)cc1F)c1cc(Cl)ccc1O	34.2%
O=C(Nc1ccc(N2CCNCC2)cc1)c1[nH]ncc1Nc1cc(C2CC2)ncn1	69.8%
COc1ccc(CCN2C(=O)CCSC2=S)cc1	101%
COc1cc(C2C3=C(COC3=O)N(CCO)c3cc4c(cc32)CCC4)cc(OC)c1O (stereo not given)	34.3%

SMILES	growth
O=C(Nc1ccc(N2CCNCC2)cn1)c1[nH]ncc1Nc1ncnc2sccc12	65.8%
O=C1NC(=S)NC(=O)C1=Cc1cn(Cc2cn(Cc3cccc4ccccc34)nn2)c2ccccc12	96.4%
O=C(/C=C/c1ccccc1)c1ccc(Nc2nc(NCCO)nc(Nc3ccc(Cl)cc3)n2)cc1	74.2%
COc1ccc(CCN2C(=O)/C(=C/c3ccc(C4Oc5ccccc5C5CC(c6cccc(OC)c6)=NN54)cc3)SC2=S)cc1 (stereo not given)	94.4%
COC(=O)/C(CCC=C(C)C)=C1\[C@@H](OC(C)=O)C[C@@]2(C)[C@H]1C[C@@H](O)[C@H]1[C@@]3(C)CC[C@H](NCc4ccccc4)[C@@H](C)[C@@H]3CC[C@@]12C	63%
COc1cccc2cc(N(C)c3nc(C)nc4ccsc34)ccc12	60.2%
O=C(Nc1ccc(Cl)cc1)c1cc2ccccc2cc1OP(=O)(O)O	24.8%
COc1cc(/C=C2\CCC/C(=C\c3cc(CN4CCCCC4)c(O)c(OC)c3)C2=O)cc(CN2CCCCC2)c1O	87.3%
O=c1oc2ccc(F)cc2c(=O)n1-c1ccc(I)cc1F	9.58% (active)
O=c1oc2ccc(Br)cc2c(=O)n1-c1ccc(Cl)cc1F	9.06% (active)
COc1ccc(C2Nc3ncnc(N)c3N=C3c4ccccc4C(=O)C32)cc1 (stereo not given)	94.5%
CN1C(=O)N(C)C2C1NN=c1s/c(=C\c3ccc(Cl)cc3Cl)c(=O)n12 (stereo not given)	50.1%
Cc1ccc(NC2=CC(=O)C(=O)c3ccccc32)c(C)c1	143%
CC(=O)O[C@@H]1/C=C/C(=O)N[C@@H](C)CCC/C=C/[C@@H]2CCC[C@H]21	116%
COc1cc(CNC(=O)Cc2ccccc2)ccc1OCc1cn(-c2ccc(F)cc2)nn1	94.2%
CN(C)/C=C1\SC(=Nc2ccc(Cl)cc2)NC1=O	95.6%
CC(=O)c1ccc(NC(=O)Nc2ccc(S(=O)(=O)Nc3ccc(Cl)nn3)cc2)cc1	99%
O=c1c2cc(F)ccc2sc2c(Nc3ccncc3)nc3ccccc3c12	35.8%
Cc1cccc2c(=O)c3c(sc12)c(N1CCNCC1)nc1ccccc13	68.9%
O=c1nc2sc3nc4ccccc4cc3cc-2s1	48%

From PubChem BioAssay (NCI)
